Results from the supplement of paper PMC12808144.
Values without a mark were called inactive.

Experiments:
Mel-DCC-11 = assay: cell viability relative to DMSO control (fraction of DMSO control); higher = less cytotoxic, active = 0.5 or less; details: 1 µM; 120 h
Procedure, shortened: (§1)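 Cells in 40 µl per well went into 384-well plates pre-spotted acoustically with a TargetMol library of 315 approved anti-cancer drugs, each at 1 µM in duplicate, for 120 h. Seeding was 2500/well for NHEM-hTERT immortalized melanocytes and 1500/well for patient-derived Mel-DCC-11 and its resistant subline Mel-DCC-11-R, which was run alone and with 8 µM of its selecting drug. Luminescence was read with ATPlite 1step. Viability was normalised to vehicle-treated controls and averaged over duplicates.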

NHEM-hTERT = assay: as above; details: 1 µM; 120 h
Procedure, shortened: as §1

Mel-DCC-11-R = assay: cell viability relative to DMSO control (fraction of DMSO control); higher = less cytotoxic, active = 0.8 or less; details: 1 µM, 120 h
Procedure, shortened: as §1

| Structure (SMILES) | cell viability (Mel-DCC-11) | cell viability (NHEM-hTERT) | cell viability (Mel-DCC-11-R; vemurafenib co-treatment 0 µM) | cell viability (Mel-DCC-11-R; vemurafenib co-treatment 8 µM) |
| --- | --- | --- | --- | --- |
| CC(C)CN(C[C@@H](O)[C@H](Cc1ccccc1)NC(=O)O[C@H]1CCOC1)S(=O)(=O)c1ccc(N)cc1 [Amprenavir] | 0.769 | 0.952 | 0.854 | 0.833 |
| CC(C)(O)CNc1nc(Nc2ccnc(C(F)(F)F)c2)nc(-c2cccc(C(F)(F)F)n2)n1 [Enasidenib] | 0.875 | 1.09 | 1.3 | 0.834 |
| C=C1CC[C@H](O)C/C1=C/C=C1\CCC[C@]2(C)[C@@H]([C@H](C)/C=C/[C@H](C)C(C)C)CC[C@@H]12 [Vitamin D2] | 1.13 | 0.998 | 1 | 1.16 |
| Nc1ccn([C@@H]2O[C@H](CO)[C@@H](O)[C@@H]2O)c(=O)n1 [Cytarabine] | 0.87 | 0.886 | 0.654 (active) | 0.936 |
| CCN(c1cc(-c2ccc(CN3CCOCC3)cc2)cc(C(=O)NCc2c(C)cc(C)[nH]c2=O)c1C)C1CCOCC1 | 1.12 | 0.964 | 0.831 | 0.967 |
| N#CC[C@H](C1CCCC1)n1cc(-c2ncnc3[nH]ccc23)cn1 [(R)-Ruxolitinib] | 1.03 | 1.1 | 0.967 | 1.03 |
| CNC(=O)c1ccccc1Sc1ccc2c(/C=C/c3ccccn3)n[nH]c2c1 [Axitinib] | 1.51 | 0.879 | 0.981 | 1.03 |
| CCCCc1nc2cc(/C=C/C(=O)NO)ccc2n1CCN(CC)CC [Pracinostat] | 1.1 | 0.747 | 0.699 (active) | 0.453 (active) |
| OC[C@H]1O[C@@H](n2cnc3c2NC=NC[C@H]3O)C[C@@H]1O [Pentostatin] | 1.12 | 1.1 | 0.905 | 1.2 |
| Cl.Cl.Cl.Cl.Cl.Cl.Cl.Cl.c1cc(CN2CCCNCCNCCCNCC2)ccc1CN1CCCNCCNCCCNCC1 [AMD 3100 octahydrochloride] | 1.17 | 1.14 | 0.999 | 0.984 |
| CN(C)N=Nc1[nH]cnc1C(N)=O [Dacarbazine] | 2.24 | 0.982 | 1.04 | 1.17 |
| CC(=O)c1c(C)c2cnc(Nc3ccc(N4CCNCC4)cn3)nc2n(C2CCCC2)c1=O.Cl [Palbociclib hydrochloride] | 0.591 | 1.05 | 1.46 | 1.08 |
| CS(=O)(=O)OCCCCOS(C)(=O)=O [Busulfan] | 1.13 | 1.14 | 0.994 | 1.13 |
| NC(=O)NO [Hydroxyurea] | 0.899 | 1.1 | 1.09 | 0.655 (active) |
| CC(C)NCC(O)COc1cccc2ccccc12.Cl (stereo not drawn) [Propranolol hydrochloride] | 1.12 | 1.16 | 0.858 | 1.06 |
| O=c1[nH]c(=O)n([C@H]2C[C@H](O)[C@@H](CO)O2)cc1C(F)(F)F [Trifluridine] | 1.7 | 1.12 | 1.24 | 1.06 |
| Cc1nc2ccc(CN(C)c3ccc(C(=O)N[C@@H](CCC(=O)O)C(=O)O)s3)cc2c(=O)[nH]1 [Raltitrexed] | 1 | 1.03 | 1.16 | 1.09 |
| CNCc1ccc(-c2[nH]c3cc(F)cc4c3c2CCNC4=O)cc1.O=P(O)(O)O [Rucaparib Phosphate] | 1.1 | 0.996 | 0.916 | 1.11 |
| Oc1cc(O)cc(/C=C/c2ccc(O)c(O)c2)c1 [Piceatannol] | 0.919 | 1.09 | 0.982 | 1 |
| C=CC(=O)N1CCC[C@@H](n2nc(-c3ccc(Oc4ccccc4)cc3)c3c(N)ncnc32)C1 [Ibrutinib] | 0.492 (active) | 1.05 | 0.855 | 0.733 (active) |
| CCN(CC)C(=S)SSC(=S)N(CC)CC [Disulfiram] | 0.0336 (active) | 1.05 | 0.442 (active) | 0.108 (active) |

| Structure (SMILES) | cell viability (Mel-DCC-11) | cell viability (NHEM-hTERT) | cell viability (Mel-DCC-11-R; vemurafenib co-treatment 0 µM) | cell viability (Mel-DCC-11-R; vemurafenib co-treatment 8 µM) |
| --- | --- | --- | --- | --- |
| CNC(=O)c1cc(Oc2ccc(NC(=O)Nc3ccc(Cl)c(C(F)(F)F)c3)cc2)ccn1.Cc1ccc(S(=O)(=O)O)cc1 [Sorafenib tosylate] | 1.35 | 0.904 | 1.02 | 1.1 |
| COC(=O)N[C@H](C(=O)N1CC2(CC2)C[C@H]1c1ncc(-c2ccc3c(c2)C(F)(F)c2cc(-c4ccc5nc([C@@H]6[C@H]7CC[C@H](C7)N6C(=O)[C@@H](NC(=O)OC)C(C)C)[nH]c5c4)ccc2-3)[nH]1)C(C)C [Ledipasvir] | 1.1 | 1.26 | 1.13 | 0.51 (active) |
| C=C[C@H]1[C@@H](O[C@@H]2O[C@H](CO)[C@@H](O)[C@H](O)[C@H]2O)OC=C2C(=O)OCC[C@]21O [Swertiamarin] | 1.35 | 0.942 | 0.976 | 1.2 |
| Cn1nnc(-c2ccc(-c3ccc(N4C[C@H](CO)OC4=O)cc3F)cn2)n1 [Torezolid] | 2 | 0.958 | 0.848 | 0.663 (active) |
| C#C[C@]1(O)CC[C@H]2[C@@H]3CCc4cc(OC5CCCC5)ccc4[C@H]3CC[C@@]21C [Quinestrol] | 0.908 | 0.894 | 0.953 | 1 |
| C[C@H]1O[C@@H](n2cc(F)c(=O)[nH]c2=O)[C@H](O)[C@@H]1O [Doxifluridine] | 1.31 | 0.863 | 1.08 | 1.21 |
| COc1cc2c(cc1O)CC[C@@H]1[C@@H]2CC[C@]2(C)[C@@H](O)CC[C@@H]12 [2-Methoxyestradiol] | 0.961 | 0.87 | 1.29 | 0.985 |
| CCOC(=O)c1ccc(C#Cc2ccc3c(c2)C(C)(C)CCS3)nc1 [Tazarotene] | 1.1 | 1.16 | 1.09 | 1.23 |
| CCc1c2c(nc3ccc(OC(=O)N4CCC(N5CCCCC5)CC4)cc13)-c1cc3c(c(=O)n1C2)COC(=O)[C@]3(O)CC [Irinotecan] | 0.988 | 0.894 | 0.98 | 0.694 (active) |
| CS(=O)(=O)c1ccc(C2=C(c3ccccc3)C(=O)OC2)cc1 [Rofecoxib] | 0.898 | 0.925 | 0.862 | 0.825 |
| Nc1[nH]c(=O)ncc1F [Fluorocytosine] | 1.16 | 1.04 | 0.936 | 1.08 |
| Cc1nc(Nc2ncc(C(=O)Nc3c(C)cccc3Cl)s2)cc(N2CCN(CCO)CC2)n1 [Dasatinib] | 1.25 | 0.513 | 1.59 | 1.58 |
| COc1cc(C[C@H]2C(=O)OC[C@@H]2Cc2ccc(OC)c(OC)c2)ccc1O [Arctigenin] | 3.4 | 1.21 | 1.01 | 0.855 |
| Cl.Cl.O=C1c2c(O)ccc(O)c2C(=O)c2c(NCCNCCO)ccc(NCCNCCO)c21 [Mitoxantrone hydrochloride] | 1.08 | 0.797 | 1.14 | 0.477 (active) |
| COc1ccc2cc1Oc1ccc(cc1)C[C@H]1c3cc(c(OC)cc3CCN1C)Oc1c(OC)c(OC)cc3c1[C@H](C2)N(C)CC3 [Tetrandrine] | 0.653 | 1.25 | 0.886 | 1.05 |
| COc1cc2c(Oc3ccc4[nH]c(C)cc4c3F)ncnc2cc1OCCCN1CCCC1 [Cediranib] | 0.87 | 0.891 | 0.853 | 0.728 (active) |
| Cc1ccc(NC(=O)C2(c3ccc4c(c3)OC(F)(F)O4)CC2)nc1-c1cccc(C(=O)O)c1 [Lumacaftor] | 1.12 | 0.997 | 0.946 | 1.04 |
| CC(=O)O[C@]1(C(C)=O)CC[C@H]2[C@@H]3C=C(C)C4=CC(=O)CC[C@]4(C)[C@H]3CC[C@@]21C [Megestrol acetate] | 1.35 | 1.04 | 1.13 | 1 |
| Nc1ccccc1NC(=O)c1ccc(CNc2nccc(-c3cccnc3)n2)cc1 [Mocetinostat] | 0.976 | 0.55 | 0.558 (active) | 0.545 (active) |
| Nc1ncn([C@H]2C[C@H](O)[C@@H](CO)O2)c(=O)n1 [Decitabine] | 2.02 | 0.907 | 1.31 | 0.968 |
| CS(=O)(=O)CCNCc1ccc(-c2ccc3ncnc(Nc4ccc(OCc5cccc(F)c5)c(Cl)c4)c3c2)o1.Cc1ccc(S(=O)(=O)O)cc1.Cc1ccc(S(=O)(=O)O)cc1.O [Lapatinib ditosylate monohydrate] | 1.13 | 1.05 | 1.14 | 0.823 |
